HT1080-NT tox: kills 2HG-producing HT-1080-NT fibrosarcoma cells. HT-1080-NT fibrosarcoma viability, CellTiter-Glo ATP luminescence, 48 h. Potency, µM (doses to about 46.1 µM), for inactives: at the highest dose activity, negative = less viability, actives largely listed as cytotoxic. hit rate 1.6% among 360,000;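 further: NT is the 2HG producing partner of a matched IDH1 knockdown line; potency means the concentration at half of the fitted maximal effect; 0% = DMSO-treated cells and -100% = media-only wells without cells; nearly all actives have a fitted effect of over 55% in size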
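Toxicity toward the 2HG-producing NT line was scored as %Activity, normalised to DMSO and no-cell wells, from CellTiter-Glo luminescence after 48 hours' treatment.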
DT40 TDP1 CPT: growth inhibition of DT40 Tdp1-/-;hTDP1 cells with camptothecin (screen for TDP1 inhibitors) | chicken DT40 Tdp1-/-;hTDP1 cells + 20 nM CPT, ATP luminescence, 48 h | Potency, µM (titrated, usually from 46.2 µM), for inactives: at the top dose activity change, negative = growth inhibition, most hits filed as inhibitors | hit rate 12% among 420,000 | AID 686979; further: potency means the concentration at half of the fitted maximal effect; nearly all actives have a fitted effect of over 55% in size
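Chicken DT40 Tdp1-/- cells stably complemented with human TDP1 were seeded at 400 cells/well in medium containing 20 nM camptothecin, exposed to pin-transferred compounds, and grown at 37 °C for at least 48 hr. Viability was read as ATP luminescence.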
IL-1B inflam inh: inflammasome signaling inhibition, IL-1 beta readout. THP-1 LPS/ATP IL-1B secretion, AlphaLISA, 16 h; stronger effect = lower value. activity change, % at 57.5 µM. hit rate 4.7% among 360,000; in the data active means activity change below about -50%; inconclusive means mostly about -30% to -49%
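THP-1 cells pretreated 1 hr with compounds (up to 57.5 uM final), then stimulated with LPS (250 ng/mL final) plus ATP (1.25 mM final); secreted IL-1B measured by AlphaLISA after 16 hr, decreased signal indicating inhibition.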
DT40 TDP1 no CPT: qHTS for Inhibitors of human tyrosyl-DNA phosphodiesterase 1 (TDP1): qHTS in cells in absence of CPT | hit rate 15% among 420,000 | AID 686978, 2013 | Potency, µM (doses to about 46.2 µM), without a hit: at the top dose activity change, negative = growth inhibition, most hits filed as inhibitors | DT40 Tdp1-/- hTDP1 cells, no CPT, ATP luminescence, 48 h; further: potency means the concentration at half of the fitted maximal effect; nearly all actives have a fitted effect of over 55% in size
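Chicken DT40 Tdp1-/- cells complemented with human TDP1, screened without camptothecin (DMSO vehicle only), 400 cells/well. Compounds pin-transferred, cells incubated at 37 °C for at least 48 hr. Growth read as ATP-dependent luminescence (CellTiter-Glo, 30 min at RT).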
HT1080 IDH1KD tx: kills HT-1080 cells with IDH1 knockdown | Potency, µM (titrated, usually from 46.1 µM), for inactives: at the highest dose activity, negative = toxicity, usual class: cytotoxic | hit rate 2% among 360,000 | HT-1080 IDH1 knockdown viability, ATP luminescence, 48 h;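 further: potency means the concentration at half of the fitted maximal effect; 0% = DMSO wells and -100% = cell-free medium wells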
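CellTiter-Glo luminescence after 48 h compound exposure at 37 degrees C of IDH1-knockdown HT-1080 cells in 5% FBS RPMI. %Activity scaled between DMSO wells and cell-free media wells, with curves fitted and assigned curve classes.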
* marks the source's active call; other numbers are inactive results; ? = inconclusive; · = no result given; ! = not confirmed by another sample; [ ] = dose if it differs, or a comment. This is a sample that favours compounds with a hit; in the whole collection about 19% have one here. Unless noted, the call rests on the fitted dose curve; in most records, active means well fitted curve in the direction sought with a large enough effect; inconclusive means small, poorly fitted or top-dose-only effect, or another doubt; inactive means no such curve, though single readings can be large; an effect the other way counts as inactive or inconclusive. Unless noted, on the % scale 0 is the no-effect control and ±100 the full control effect.

SMILES	HT1080-NT tox	DT40 TDP1 CPT	IL-1B inflam inh	DT40 TDP1 no CPT	HT1080 IDH1KD tx
Cc1ccc(/C(N)=N/OC(=O)N2c3ccccc3Sc3ccccc32)cc1	-0.6%	?	-5.3	20.6µM*	-1.0%
CCc1ccc(NC(=O)Cn2c(=O)n(-c3cc(C)cc(C)c3)c(=O)c3oc4ccccc4c32)cc1	·	-2.9%	·	-17.8%	·
COCCn1c(=O)[nH]c(=O)c2c1nc(-c1cc(Br)c3c(c1)OCO3)n2Cc1ccccc1	-13.8%	1.8%	31.0	-2.5%	-26.1%
O=C(OCc1ccccc1C(F)(F)F)c1cc([N+](=O)[O-])ccc1N1CCOCC1	-5.6%	?	7.9	-9.6%	-24.6%
O=C(NC12CC3CC(CC(C3)C1)C2)c1ccc(-c2ccc(Cl)cc2)o1	-15.7%	23.1µM*	-27.3	18.4µM*	?
Cc1cccc(NC(=O)c2c(O)c3ccccc3[nH]c2=O)c1	2.1%	-24.8%	19.2	-10.1%	-2.5%
CCC(=O)c1cn(CC(=O)Nc2ccc(C)cc2C)c2ccccc12	-8.0%	-17.7%	11.5	-29.1%	-11.7%
CSc1ccc(C(=O)C2CCCN(C(=O)CCCn3cncn3)C2)cc1 (configuration not stated)	4.7%	?	-2.1	?	9.3%
Cc1cccn2c(=O)c(C(=O)NCCCN3CCCCC3C)c(O)nc12 (configuration not stated)	4.1%	5.6%	-19.5	9.2%	6.6%
O=S(=O)(/N=C(/Nc1ccc(F)c(F)c1F)c1ccccc1)c1ccccc1	4.0%	10.9%	-0.4	1.2%	6.1%
CC(=O)N1c2ccc(S(=O)(=O)N3CCC(C(=O)Nc4ccccn4)CC3)cc2CC1C (configuration not stated)	-6.5%	-20.6%	12.3	-12.6%	-9.9%
COc1ccc(Cl)cc1NC(=O)Cc1ccc(NC(=O)N2CCCCc3ccccc32)cc1	·	18.4µM*	·	20.6µM*	·
Cc1ccc(Sc2c(C)nn(C(C)(C)C)c2OC(=O)C(C)(C)C)cc1	·	-22.7%	·	?	·
COc1ccc(Br)cc1CNC(=O)Cc1cccs1	-5.1%	18.1%	-21.5	-5.0%	-7.5%
Cc1cc(Cl)nc(-c2ccccc2)n1	-27.8%	-7.8%	-10.7	0.1%	3.5%
NS(=O)(=O)c1ccc(S(=O)(=O)N2CCN(c3nc(-c4ccccc4)nc4ccccc34)CC2)cc1	-16.2%	?	·	?	-22.6%
Cc1ccc(/C=C2\SC(=S)N(c3c(C)n(C)n(-c4ccccc4)c3=O)C2=O)cc1	?	?	-80.5*	-19.2%	-2.5%[9.24 µM]
CCC1NC(=O)c2cccnc2-n2c1nc1cc(OC)c(OC)cc1c2=O (configuration not stated)	0.6%	5.8%	?	-4.3%	9.2%
NCCOc1ccccc1-c1ccccc1	0.9%	?	-2.4	?	1.8%
O=C(N1CCN(c2ccccn2)CC1)N1c2ccccc2Sc2ccccc21	0.891µM*	0.731µM*	34.1	0.92µM*	0.891µM*
Nc1ccc(-c2cc(-c3ccc(N)cc3)nc(-c3ccccc3)n2)cc1	-0.5%	-9.0%	-5.6	-12.0%	0.5%
CCc1cccc(C)c1NC(=O)CSc1nnc(-c2cc3cc(Br)ccc3o2)n1CC	-5.9%	23.1µM*	-24.8	18.4µM*	-22.4%
COc1ccc(C(C)=O)cc1CSc1nc(Nc2ccc(F)c(F)c2)c2ccccc2n1	·	?	·	23.1µM*	·
Cc1ccc(NC(=O)c2cc(-c3cccs3)nc3ccccc23)nc1	?	23.1µM*	?	13µM*	20.6µM*
COc1ccc(C(=O)N(C)c2ccccc2C(=O)NCCc2ccccc2)cc1	-16.5%	4.11µM*	30.9	2.91µM*	?
SMILES	HT1080-NT tox	DT40 TDP1 CPT	IL-1B inflam inh	DT40 TDP1 no CPT	HT1080 IDH1KD tx
Cc1cccc(C)c1NC(=O)c1c(O)c2ccccc2[nH]c1=O	-25.8%	18.4µM*	-6.1	?	-14.2%
CC1(C)CC(=O)C(C(=O)/C=C/c2ccco2)C(=O)C1	-0.2%	14.6µM*	-13.8	20.6µM*	-1.8%
Cc1ccc(-n2nnnc2SCn2nnc3ccccc3c2=O)cc1	-11.6%	?	-5.1	13µM*	-8.6%
Cc1ccc(-c2cc(-c3n[nH]c(=S)o3)c3ccccc3n2)cc1	0.3%	16.4µM*	16.5	20.6µM*	-1.2%
CC(C)c1ccc(NC(=O)C2CCCN2S(=O)(=O)c2ccc3nc(-c4ccccc4)[nH]c3c2)cc1 (configuration not stated)	·	10.3µM*	·	7.31µM*	·
Cc1ccc(C)c(N2CCN(C(=O)CCc3nc(-c4ccccc4F)no3)CC2)c1	-2.1%	?	25.5	?	5.9%
Cc1ccc(C)c(NNC(=O)C(=O)NNc2cc(C)ccc2C)c1	-1.9%	0.5%	9.1	-1.0%	-22.6%
CC(=O)c1ccc(S(=O)(=O)N2CCn3cccc3C2c2ccc(F)c(F)c2)cc1 (configuration not stated)	·	?	·	20.6µM*	·
Cc1cc(C)cc(N(CC(=O)Nc2ccccc2-c2ccccc2)S(=O)(=O)c2ccccc2)c1	11.5%	-27.6%	11.1	?	15.5%
Cc1ccc(S(=O)(=O)c2nc(S(=O)(=O)c3ccc(C)cc3)c(NC(C)C)s2)cc1	·	16.4µM*	·	?	·
CCOC(=O)C1CCN(C(=O)c2ccc3c(c2)sc2nc(-c4ccc(OC)cc4)cn23)CC1	·	23.1µM*	·	23.1µM*	·
COC(=O)COc1ccc(C2NC(=O)NC(c3ccccc3)=C2C(C)=O)cc1OC (configuration not stated)	0.5%	-7.1%	22.2	-19.1%	-1.8%
Cc1cccc(N(C)c2ccc3cc(S(=O)(=O)N4CCCC4)ccc3n2)c1	-10.0%	16.4µM*!	-11.6	16.4µM*	-9.5%
CCn1c2ccccc2c2cc(NC(=O)CNCc3ccccc3OC)ccc21	3.66µM*	5.17µM*	6.0	5.8µM*	6.51µM*
COc1cccc(C(=O)Nc2ccccc2OCc2cc(=O)n3ccccc3n2)c1	·	-21.7%	·	?	·
C[C@@H]1C[C@H]2[C@@H]3C[C@H](F)C4=CC(=O)C=C[C@]4(C)[C@@]3(F)[C@@H](O)C[C@]2(C)[C@@]1(O)C(=O)COC(=O)C(C)(C)C	?	23.1µM*	0.0	23.1µM*	?
c1ccc2c(-c3nc4ccccc4[nH]3)cccc2c1	?	9.2µM*	34.9	4.61µM*	18.4µM*
